SARS PLpro yeast = blocks SARS-CoV papain-like protease in a yeast assay. S. cerevisiae expressing SARS-CoV PLpro, growth rescue. Potency, µM (titrated, usually from 32.9 µM), most hits filed as activators. actives 0.19% (n = 330,000). AID 485353; calls by dose curve; note: nearly all actives have a fitted effect of over 55% in size
Pf growth 48h = P. falciparum growth inhibition at 48 hours (one generation) | P. falciparum luciferase growth in erythrocytes, 48 h | Potency, µM (highest dose often 28.7 µM), usual class: inhibitors | actives 5.9% (n = 310,000) | AID 504832
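First compound was added to culture medium, then infected red cells at 0.1% parasitemia and 2% hematocrit (final). After incubation at 37 C under 5% CO2, luciferase detection reagent was dispensed and light output recorded.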
AMA1 RON2 block = AMA1-RON2 (P. falciparum) interaction inhibition | Potency, µM (titrated, usually from 58.2 µM), actives largely listed as inhibitors | AlphaScreen AMA1-biotinylated RON2 peptide binding | actives 0.2% (n = 360,000); note: nearly all actives have a fitted effect of over 45% in size
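AMA1 (3D7) with his tag at 25 nM final met compounds first, then biotinylated RON2 peptide at 25 nM; detection used donor plus acceptor beads, 10 µg/mL apiece, read by AlphaScreen after 30 min at room temperature.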
CHX counter = counter-screen for Shiga toxin inhibitors: cycloheximide protein synthesis inhibition; cell reporter, cycloheximide protein synthesis inhibition counterscreen; max response, %; actives 12% (n = 300,000); AID 2314; in the data active = max response mostly above about 13%, no sharp cut-off; inactive = mostly below about 14%; note: read at 38.3 µM for the half of the compounds with a filed dose
Pf growth 96h = P. falciparum growth inhibition at 96 hours. P. falciparum luciferase reporter growth, 96 h. Potency, µM (titrated, usually from 28.7 µM), usual class: inhibitors. actives 6.9% (n = 320,000)
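P. falciparum expressing integrated firefly luciferase grown in erythrocytes (2% hematocrit, 0.05% parasitemia final) with compounds for 96 hours at 37 C, 5% CO2. Growth inhibition read as loss of luminescence after adding luciferase detection reagent.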
Shiga toxin inh = Shiga toxin inhibition. Vero cells, Shiga toxin protein synthesis inhibition reporter. inhibition, % at 38.7 µM. actives 9.2% (n = 290,000); in the data active = inhibition mostly above about 28%, no sharp cut-off; inactive = mostly below about 43%
Numbers stand for hits; [ ] = remark or other dose. A selection: hits, their analogues and other compounds. The true share with any hit is near 19%. Unless noted, calls come from the whole dose curve; as a rule, active = well fitted curve in the direction sought with a large enough effect; inconclusive = small, poorly fitted or top-dose-only effect, or another doubt; inactive = no such curve, though single readings can be large; an effect the other way counts as inactive or inconclusive.

What do the screens show for `CCOc1ccc(Oc2c(/C=N/NC(=O)COc3ccccc3OC)c(C)nn2-c2ccccc2)cc1`?
SARS PLpro yeast: inactive; Pf growth 48h: inconclusive; AMA1 RON2 block: inactive; CHX counter: inactive; Pf growth 96h: 5.2µM; Shiga toxin inh: inactive

What do the screens show for `COc1ccc(C)cc1NC(=O)c1cc(S(=O)(=O)N2CCCC2)cn1C`?
SARS PLpro yeast: inactive; Pf growth 48h: inactive; AMA1 RON2 block: inactive; CHX counter: inactive; Pf growth 96h: inconclusive; Shiga toxin inh: inactive

What do the screens show for `COc1ccc(C(=O)/C=C/c2ccccc2F)c(OC(=O)c2ccc([N+](=O)[O-])cc2)c1`?
SARS PLpro yeast: inactive; Pf growth 48h: inactive; AMA1 RON2 block: inactive; CHX counter: 49; Pf growth 96h: inactive; Shiga toxin inh: inactive

How did C/C(=C/c1oc2ccc(O)cc2c1[N+](=O)[O-])N(C)C do in these assays?
SARS PLpro yeast: inactive; AMA1 RON2 block: inconclusive; CHX counter: inactive; Pf growth 96h: 14.7µM; Shiga toxin inh: inactive

Results for O=C(CCN1CCN(c2ccccc2)CC1)Nc1ccc(Cl)cc1 ?
SARS PLpro yeast: inactive; Pf growth 48h: inactive; AMA1 RON2 block: inactive; CHX counter: inactive; Pf growth 96h: 3.7µM; Shiga toxin inh: inactive

How did CC1CC(=O)N(CC(=O)N2CCCC2)c2ccccc2S1 (stereo not drawn) do in these assays?
SARS PLpro yeast: inactive; Pf growth 48h: inactive; AMA1 RON2 block: inactive; CHX counter: inactive; Pf growth 96h: inconclusive; Shiga toxin inh: inactive

Results for CC(C)Cc1cc(C(=O)NCc2cccnc2)no1 ?
SARS PLpro yeast: inactive; AMA1 RON2 block: inactive; CHX counter: 25.4; Pf growth 96h: inactive; Shiga toxin inh: inactive

Results for COc1ccccc1-c1c(C(F)(F)F)oc2cc(OC(=O)c3ccc([N+](=O)[O-])cc3)ccc2c1=O ?
SARS PLpro yeast: inactive; Pf growth 48h: inactive; AMA1 RON2 block: inactive; CHX counter: inactive; Pf growth 96h: inconclusive; Shiga toxin inh: inactive

What do the screens show for `Cc1cc(C)cc(CSc2ccc(S(=O)(=O)N3CCCC3)cn2)c1`?
SARS PLpro yeast: inactive; Pf growth 48h: 9.3µM; AMA1 RON2 block: inactive; Pf growth 96h: 9.3µM

Results for COC(=O)c1ccc(NC(=O)CCN2CCN(c3ccccc3)CC2)cc1 ?
SARS PLpro yeast: inactive; Pf growth 48h: inconclusive; AMA1 RON2 block: inactive; CHX counter: inactive; Pf growth 96h: inactive; Shiga toxin inh: inactive

What do the screens show for `C(=N\N1CCN(c2ccccn2)CC1)/c1cccc2ccccc12`?
SARS PLpro yeast: inactive; Pf growth 48h: inactive; AMA1 RON2 block: 14.1µM; CHX counter: 16.8; Pf growth 96h: inactive; Shiga toxin inh: 42.8

What do the screens show for `COc1ccccc1CNC(=O)CCNC(=O)c1ccco1`?
SARS PLpro yeast: inactive; Pf growth 48h: inconclusive; AMA1 RON2 block: inactive; Pf growth 96h: inactive

How did CCOC(=O)N1CCN(Cc2cc(=O)oc3cc4c(cc23)CCC4)CC1 do in these assays?
SARS PLpro yeast: inactive; Pf growth 48h: inconclusive; AMA1 RON2 block: inactive; CHX counter: inactive; Pf growth 96h: 4.65µM; Shiga toxin inh: inactive

Results for N#Cc1ccc(S(=O)(=O)N2CCC(C(=O)Nc3cccc(C(=O)NC4CC4)c3)CC2)cc1 ?
SARS PLpro yeast: inactive; Pf growth 48h: inconclusive; AMA1 RON2 block: inactive; Pf growth 96h: inactive

What do the screens show for `O=C(c1ccc(N2C(=O)CCC2=O)cc1)N1CCCSC1=Nc1ccccc1`?
AMA1 RON2 block: inactive

What do the screens show for `CCN(CC)CCN1C(=O)C(=O)/C(=C(/O)c2ccc(OC)cc2)C1c1ccco1` (stereo not drawn)?
SARS PLpro yeast: inactive; Pf growth 48h: inactive; AMA1 RON2 block: inactive; CHX counter: inactive; Pf growth 96h: 0.928µM; Shiga toxin inh: inactive

Results for O=C(COc1ccccc1Cc1ccccc1)Nc1cccc(S(=O)(=O)N2CCOCC2)c1 ?
SARS PLpro yeast: inactive; Pf growth 48h: 13µM; AMA1 RON2 block: inactive[11.6 µM]; Pf growth 96h: 4.1µM

Results for CCOC(=O)c1cnc(C(F)(F)F)nc1Oc1ccccc1 ?
SARS PLpro yeast: inactive; Pf growth 48h: inactive; AMA1 RON2 block: inactive; CHX counter: inactive; Pf growth 96h: inconclusive; Shiga toxin inh: inactive

Results for CC(C)CCNC(=O)c1ccccc1NC(=O)C1=CSCCO1 ?
SARS PLpro yeast: inactive; Pf growth 48h: inactive; AMA1 RON2 block: inactive; CHX counter: inactive; Pf growth 96h: inactive; Shiga toxin inh: inactive

What do the screens show for `COc1ncnc2c1cnn2-c1ccccc1`?
Pf growth 48h: inactive; AMA1 RON2 block: inactive; CHX counter: 37; Pf growth 96h: inactive; Shiga toxin inh: 81

How did COC(=O)C1=CN(c2ccc(OC)cc2)C=C(C(=O)OC)C1c1cc(OC)c(OC)cc1OC do in these assays?
SARS PLpro yeast: inactive; Pf growth 48h: inactive; AMA1 RON2 block: inactive; CHX counter: inactive; Pf growth 96h: 4.1µM; Shiga toxin inh: inactive

Results for O=c1c2[nH]c3ccccc3c2ncn1C1CCCCC1 ?
SARS PLpro yeast: inactive; Pf growth 48h: inactive; AMA1 RON2 block: inactive; CHX counter: 26; Pf growth 96h: inactive; Shiga toxin inh: inactive

Results for CN(Cc1ccc(OC(F)F)cc1)C(=O)C1CCN(S(=O)(=O)c2ccc3c(c2)OCCO3)CC1 ?
SARS PLpro yeast: inactive; Pf growth 48h: inconclusive; AMA1 RON2 block: inactive; Pf growth 96h: inconclusive

How did CC(C)(C)CN1C(=O)C(=O)NC[C@@H]1Cc1ccc(O)cc1 do in these assays?
SARS PLpro yeast: inactive; Pf growth 48h: inactive; AMA1 RON2 block: inactive; CHX counter: inactive; Pf growth 96h: inactive; Shiga toxin inh: inactive

How did Cc1occc1C(=O)N/N=C/c1ccccn1 do in these assays?
SARS PLpro yeast: inactive; Pf growth 48h: inconclusive; AMA1 RON2 block: inactive; CHX counter: 38.1; Pf growth 96h: inactive; Shiga toxin inh: 75.0

How did COCCCNC(=O)/C=C/c1ccc(Cl)cc1 do in these assays?
SARS PLpro yeast: inactive; Pf growth 48h: inactive; AMA1 RON2 block: inactive; CHX counter: 21.2; Pf growth 96h: inactive; Shiga toxin inh: 50.1

What do the screens show for `CC(C)CNS(=O)(=O)c1ccc(CCC(=O)NCCc2ccccc2)cc1`?
SARS PLpro yeast: inactive; Pf growth 48h: inactive; AMA1 RON2 block: inactive; CHX counter: inactive; Pf growth 96h: inconclusive; Shiga toxin inh: inactive

Results for CCC(=O)NC(=S)Nc1ccc(NC(=S)NC(=O)c2ccccc2)cc1 ?
SARS PLpro yeast: inactive; Pf growth 48h: inactive; AMA1 RON2 block: inactive; CHX counter: inactive; Pf growth 96h: inactive; Shiga toxin inh: inactive

What do the screens show for `O=C(Nc1ccc(Cl)cc1Cl)c1ccc2ncsc2c1`?
SARS PLpro yeast: inactive; Pf growth 48h: inactive; AMA1 RON2 block: inactive; CHX counter: 41; Pf growth 96h: inactive; Shiga toxin inh: 78

What do the screens show for `Cc1cccc(OCC(=O)Nc2nnc(S(=O)(=O)N3CCCCCC3)s2)c1`?
SARS PLpro yeast: inactive; Pf growth 48h: inactive; AMA1 RON2 block: inactive; CHX counter: inactive; Pf growth 96h: 12µM; Shiga toxin inh: inactive

From PubChem
